PTHR1 agonist = qHTS for PTHR1 Agonists: Primary Screen; Parathyroid hormone/parathyroid hormone-related peptide receptor (Homo sapiens), Q03431; HEK293 GP2 PTHR1 cells, GloSensor cAMP luminescence, 1 h; Potency, µM (titrated, usually from 115 µM), usual class: activators; hit rate 0.075% among 410,000; note: nearly all actives have a fitted effect of over 55% in size
Target sequence (Q03431 whole entry, looked up): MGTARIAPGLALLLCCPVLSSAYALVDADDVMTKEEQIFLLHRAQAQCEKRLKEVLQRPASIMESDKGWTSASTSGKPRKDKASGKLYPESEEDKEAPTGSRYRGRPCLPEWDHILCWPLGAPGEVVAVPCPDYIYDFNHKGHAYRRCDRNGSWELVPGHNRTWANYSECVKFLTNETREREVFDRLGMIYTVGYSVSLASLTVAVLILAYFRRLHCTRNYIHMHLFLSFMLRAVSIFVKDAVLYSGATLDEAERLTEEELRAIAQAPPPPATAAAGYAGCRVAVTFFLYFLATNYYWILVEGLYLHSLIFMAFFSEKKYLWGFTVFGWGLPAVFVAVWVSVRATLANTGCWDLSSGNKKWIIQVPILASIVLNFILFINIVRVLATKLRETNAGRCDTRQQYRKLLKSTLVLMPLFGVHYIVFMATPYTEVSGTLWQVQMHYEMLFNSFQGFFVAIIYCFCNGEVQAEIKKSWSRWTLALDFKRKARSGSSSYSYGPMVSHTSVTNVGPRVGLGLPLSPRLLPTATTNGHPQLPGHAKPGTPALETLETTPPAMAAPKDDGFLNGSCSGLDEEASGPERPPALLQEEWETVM
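HEK-293-derived GP2 cells expressing PTHR1 and a GloSensor cAMP reporter, 3,000/well, plated overnight, given luciferin plus IBMX (each 0.5 mM as added) for 1 h at 37 °C, then compound for 1 h at 37 °C. Luminescence was read after 15 min at room temperature.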
GLP1R inv ag = qHTS of GLP-1 Receptor Inverse Agonists (Inhibition Mode); Glucagon-like peptide 1 receptor (Homo sapiens), P43220; HEK293 GLP-1R CRE-luciferase, luminescence, 24 h; GLP-1R form is constitutively active; Potency, µM (doses to about 38.3 µM), usual class: inhibitors; hit rate 1.6% among 410,000; note: nearly all actives have a fitted effect of over 55% in size
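Inverse agonism was detected as reduced cAMP-driven luciferase luminescence after 24 h compound treatment. The cells were HEK293 clones expressing constitutively active human GLP-1R with the reporter. Reporter-only and GPR119 cell lines served as counterscreen controls.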
LDHA inh = qHTS assay for inhibitors of human lactate dehydrogenase. purified LDHA, NADH/diaphorase-resazurin fluorescence; active compounds read low. L-lactate dehydrogenase A chain (Homo sapiens), P00338. activity change, % (values are at about 110 or 230 µM). AID 1347041, 2019. hit rate 0.15% among 480,000; in the data active = activity change below about -30%; inconclusive = mostly about -25% to -30%
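Human LDH5 at 2 nM final in Tris HCl pH 7.4 with 0.06 mM NADH and 0.2 mM pyruvate, reacted 5 minutes at room temperature. Remaining NADH coupled via diaphorase/resazurin; resorufin fluorescence read at 0 and 20 minutes, normalized to enzyme-free and DMSO wells.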
IDH1 R132H inh = qHTS for Inhibitors of mutant isocitrate dehydrogenase 1 (IDH1): qHTS; IDH1-R132H enzyme, NADPH consumption, diaphorase/resazurin fluorescence; Potency, µM (series often up to 76.6 µM), actives largely listed as inhibitors; hit rate 0.093% among 390,000; note: nearly all actives have a fitted effect of over 65% in size
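IDH1-R132H (0.5 ug/mL) preincubated 30 min with compound, then NADPH (0.016 mM) and alpha-KG (2 mM) added; 80 min at RT, pH 7.5. Remaining NADPH coupled via diaphorase/resazurin to fluorescence (540/590 nm); concentration-response curves normalized to no-enzyme control.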
HEK293 tox = qHTS of GLP-1 Receptor Inverse Agonists: Cytotox Screen; hit rate 0.13% among 410,000; HEK293 cAMP-luciferase reporter cells, luminescence, 24 h; AID 624418, 2012; Potency, µM (highest dose often 38.3 µM), actives largely listed as inhibitors;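 note: loss of luciferase light is scored as toxicity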
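Luminescence readout: signal drop marks cytotoxicity. Plated cells grew 12 h at 37 °C, 5% CO2, received 23 nL compound for 24 h, then got luciferase reagent, read after 12 min at RT.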
GLP-1R agonist = qHTS of GLP-1 Receptor Agonists; Glucagon-like peptide 1 receptor (Homo sapiens), P43220; hit rate 0.007% among 380,000; HEK293 GLP-1R CRE-luciferase, luminescence, 4-6 h; cells express a hypersensitive GLP-1R form; Potency, µM (doses to about 45.6 µM), usual class: activators
IDH1 autofl = qHTS for Inhibitors of mutant isocitrate dehydrogenase 1 (IDH1): Cherrypicks Autofluorescence Interference | shares compounds with IDH1 R132H inh | Resorufin detection reagent fluorescence interference, cell-free | inhibition of signal, % at 51.2 µM | 750 tested, under 10 active
IDH1 WT = qHTS for Inhibitors of mutant isocitrate dehydrogenase 1 (IDH1): Cherrypicks in WT IDH1. shares compounds with IDH1 R132H inh. hit rate 9% among 750. WT IDH1 enzyme, NADPH diaphorase/resazurin fluorescence. Potency, µM (highest dose often 115 µM), actives largely listed as inhibitors. AID 623995, 2012; note: nearly all actives have a fitted effect of over 55% in size
IDH1 R132H conf = qHTS for Inhibitors of mutant isocitrate dehydrogenase 1 (IDH1): Confirmation of Cherrypicks | shares compounds with IDH1 R132H inh | IDH1 R132H enzyme, NADPH diaphorase/resazurin fluorescence | Potency, µM (titrated, usually from 76.6 µM), actives largely listed as inhibitors | hit rate 83% among 750; note: nearly all actives have a fitted effect of over 50% in size
Numbers stand for hits. Rows were chosen to be rich in hits. Some 1.7% of all compounds tested hit in one or more screens of this group. Unless noted, calls come from the whole dose curve; as a rule, active = well fitted curve in the direction sought with a large enough effect; inconclusive = small, poorly fitted or top-dose-only effect, or another doubt; inactive = no such curve, though single readings can be large; an effect the other way counts as inactive or inconclusive.

`C[C@H](CO)N1C[C@H](C)[C@@H](CN(C)S(=O)(=O)c2ccc(F)cc2)Oc2c(NC(=O)Nc3ccc(C(F)(F)F)cc3)cccc2C1=O` gave PTHR1 agonist inactive, GLP1R inv ag inconclusive, LDHA inh inactive, IDH1 R132H inh inactive, HEK293 tox inactive and GLP-1R agonist inactive.
For N#CCC(=O)Nc1ccc(Oc2ccccc2)cc1 the results were LDHA inh inactive.
For c1ccc(-c2cc(-c3nnc4n3N=C(c3ccc5ccccc5c3)CS4)[nH]n2)cc1 the results were PTHR1 agonist inactive, GLP1R inv ag inactive, LDHA inh inactive, IDH1 R132H inh 11.7µM, HEK293 tox inconclusive, GLP-1R agonist inconclusive, IDH1 autofl inactive, IDH1 WT inactive and IDH1 R132H conf 7.08µM.
O=C(/C=C/c1cccc([N+](=O)[O-])c1)NCCSCc1ccc(Cl)cc1 was read as PTHR1 agonist inactive, GLP1R inv ag 10µM, LDHA inh inactive, IDH1 R132H inh inactive, HEK293 tox inactive and GLP-1R agonist inactive.
O=C(OCC(=O)N(Cc1ccccc1)Cc1ccccc1)c1ccccc1NCCO was read as PTHR1 agonist inactive, GLP1R inv ag 5.6µM, LDHA inh inactive, IDH1 R132H inh inactive, HEK293 tox inactive and GLP-1R agonist inactive.
Screening CC(NCC(=O)NC(=O)NC1CCCC1)c1ccc(Cl)cc1Cl (stereo unspecified) returned PTHR1 agonist inactive, GLP1R inv ag 10µM, LDHA inh inactive, IDH1 R132H inh inactive, HEK293 tox inactive and GLP-1R agonist inactive.
For CC(=O)c1cnn(-c2ccc(Cl)cc2)c1C the results were PTHR1 agonist inactive, GLP1R inv ag inactive, LDHA inh inactive, IDH1 R132H inh inactive, HEK293 tox inactive and GLP-1R agonist inactive.
`C/C(=N\NC(=S)NCCc1ccccc1)c1ccc(C#N)cc1` gave PTHR1 agonist inactive, GLP1R inv ag inactive, LDHA inh inactive, IDH1 R132H inh inactive, HEK293 tox inactive and GLP-1R agonist inactive.
Screening COc1ccc(N2C(=O)CCSC23C(=O)N(Cc2ccc(F)cc2)c2ccccc23)cc1 (stereo unspecified) returned PTHR1 agonist inactive, GLP1R inv ag inconclusive, LDHA inh inactive, IDH1 R132H inh 32µM, HEK293 tox inactive, IDH1 autofl inactive, IDH1 WT inactive and IDH1 R132H conf 35µM.
`CN(C)CCCNc1oc(-c2ccccc2Cl)nc1S(=O)(=O)c1ccc(F)cc1` gave PTHR1 agonist inactive, GLP1R inv ag inconclusive, LDHA inh inactive, IDH1 R132H inh inactive, HEK293 tox inactive and GLP-1R agonist inactive.

From PubChem
